Only some compounds are listed: those with a hit (about 6.6% of all), similar ones and a draw of the others.
Fluor 339 460 = intrinsic fluorescence of library compounds, ex339/em460 – biochemical, MLSMR library, data from DPM-DC assay, artefact control, profiling panel | actives 5.5% (n = 65,000) | fluorescence fold increase at 10 µM | compound autofluorescence, ex339/em460 nm, NADH buffer; stronger effect = higher value; 1 = no-compound wells, NADH background;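 active = at 10 µM, mean starting fluorescence two-fold or more over control wells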;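 note: signal is the first read of a kinetic run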
NADH coupling = inhibitors of enzymes used to reach an NAD/NADH endpoint | coupled PK/LDH NADH assays, four targets | IC50, µM (titrated, usually from 10 µM), inactives show at the top dose inhibition | actives 0.02% (n = 65,000) | AID 774;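 active = single-dose screening hits from any of four coupled enzyme assays that gave an IC50 when retested across doses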;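 note: the DPM-DC format reads NADH fluorescence rather than 340 nm absorbance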
PMK inhibit = blocks S. pneumoniae phosphomevalonate kinase; inhibition, % at 10 µM; purified PMK, PK/LDH-coupled NADH absorbance 340 nm; actives 0.49% (n = 65,000);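 active = top-ranked compounds by inhibition in the single 10 µM screen, taking a fixed number of the strongest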;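 note: 0% = full reaction with DMSO carrier and 100% = background rate without enzyme reaction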
MK inhibit = inhibitors of Streptococcus pneumoniae mevalonate kinase; purified MK, PK/LDH-coupled NADH absorbance 340 nm; inhibition, % at 10 µM; actives 0.48% (n = 65,000); AID 555;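 active = ranked among the strongest by inhibition in the single 10 µM screen, a fixed top-ranked set picked for dose follow-up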
DPM-DC inhibit = blocks S. pneumoniae diphosphomevalonate decarboxylase; purified DPM-DC, PK/LDH coupled NADH fluorescence; AID 556; actives 0.49% (n = 65,000); calls only at 10 µM;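 active = the 320 compounds with the highest percent inhibition in the single-dose primary screen, excluding strongly autofluorescent ones, cut at about 32% in these data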;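 note: kinetic rate of NADH fluorescence loss reporting ADP formed by the decarboxylase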
* marks the source's active call; other numbers are inactive results.

Screening CC1(C)CC2CC(C)(CN2C(=O)COC(=O)c2ccc(Cl)cc2N)C1 (stereo unspecified) returned Fluor 339 460 4.22*, NADH coupling 9.0%, PMK inhibit 9.0 and MK inhibit 9.0.
`COc1ccc(N2C(C)=CS/C2=C(/C#N)c2nnc(N3CCOCC3)n2-c2ccccc2)cc1` gave Fluor 339 460 1.15, NADH coupling 72.0%, PMK inhibit 74.0*, MK inhibit 78.0* and DPM-DC inhibit active.
Cc1ccc(S(=O)(=O)N[C@H](C(=O)N2CCC(C(=O)N3CCC[C@H]3C(=O)O)CC2)C(C)C)cc1 was read as Fluor 339 460 1.04, NADH coupling 7.0%, PMK inhibit 12.0, MK inhibit 8.0 and DPM-DC inhibit inactive.
For Cc1cc(C)c2cc(C#N)c(NCCCNC(=O)CCC(=O)O)nc2c1 the results were Fluor 339 460 3.66*, NADH coupling 6.0%, PMK inhibit 10.0 and MK inhibit 2.0.
`CCOC(=O)c1ccccc1NC1CC(=O)N(c2ccccc2C)C1=O` (stereo unspecified) gave Fluor 339 460 3.31*, NADH coupling 4.0%, PMK inhibit 17.0 and MK inhibit 4.0.
`Cc1cc2n(n1)C(c1ccco1)Nc1ccccc1-2` (stereo unspecified) gave Fluor 339 460 1.74, NADH coupling 7.0%, PMK inhibit 3.0, MK inhibit 0.0 and DPM-DC inhibit inactive.
COCc1cc(C)c(C#N)c(=S)[nH]1 was read as Fluor 339 460 1.07, NADH coupling 26.0%, PMK inhibit 21.0, MK inhibit 58.0* and DPM-DC inhibit inactive.
CC(=O)c1cc2c(cc1NC(=O)CSc1nc3ccccc3o1)OCO2 was read as Fluor 339 460 2.37*, NADH coupling 15.0%, PMK inhibit 7.0, MK inhibit 11.0 and DPM-DC inhibit inactive.
Cc1c(C)c2cc(Cl)c(OCc3nn[nH]n3)cc2oc1=O was read as Fluor 339 460 3.78*, NADH coupling 7.0%, PMK inhibit 9.0 and MK inhibit 5.0.
Screening CCCc1nc(N2CCCC2)c(C#N)c2c1CCCC2 returned Fluor 339 460 2.06*, NADH coupling 7.0%, PMK inhibit 0.0, MK inhibit 20.0 and DPM-DC inhibit inactive.
For Cc1ccc2oc(=O)c3cc(C(=O)N4CCN(C(=O)c5ccco5)CC4)sc3c2c1 the results were Fluor 339 460 1.26, NADH coupling 5.0%, PMK inhibit 7.0, MK inhibit 4.0 and DPM-DC inhibit inactive.
`CCOC(=O)c1sc(N)c(C#N)c1CSc1nnc(C2CCCCC2)n1N` gave Fluor 339 460 1.04, NADH coupling 7.0%, PMK inhibit 17.0, MK inhibit 5.0 and DPM-DC inhibit inactive.
`c1ccc(-c2ccccc2-n2cnnn2)cc1` gave Fluor 339 460 1.09, NADH coupling 3.0%, PMK inhibit 0.0, MK inhibit 9.0 and DPM-DC inhibit inactive.
`CC(C)OC(=O)C1C2C=CC3(CN(Cc4cccs4)C(=O)C13)O2` (stereo unspecified) gave Fluor 339 460 1.03, NADH coupling 2.0%, PMK inhibit 15.0, MK inhibit 0.0 and DPM-DC inhibit inactive.
For O=C(C1CCCN(S(=O)(=O)c2cccc3cccnc23)C1)N1CCc2ccccc21 (stereo unspecified) the results were Fluor 339 460 1.18, NADH coupling 5.0%, PMK inhibit 11.0, MK inhibit 4.0 and DPM-DC inhibit inactive.
COc1cc2c(cc1NCc1ccccn1)oc1ccccc12 was read as Fluor 339 460 2.35*, NADH coupling 3.0%, PMK inhibit 4.0 and MK inhibit 4.0.
COc1ccc(CCNC(=O)CN2C(=O)C3(OCCCO3)c3ccccc32)cc1OC was read as Fluor 339 460 1.07, NADH coupling 4.0%, PMK inhibit 8.0, MK inhibit 4.0 and DPM-DC inhibit inactive.
O=C(O)CCn1[nH]c(=O)ccc1=O was read as Fluor 339 460 1.02, NADH coupling 1.0%, PMK inhibit 10.0, MK inhibit 4.0 and DPM-DC inhibit inactive.
`CCCn1c(CCC(=O)O)ccc1-c1ccc(OC)cc1` gave Fluor 339 460 3.5*, NADH coupling 8.0%, PMK inhibit 6.0 and MK inhibit 10.0.
Screening CC(C)Cc1nc(C(N)=O)c2[nH]c(=O)n(-c3ccc(F)cc3)c2n1 returned Fluor 339 460 2.16*, NADH coupling 4.0%, PMK inhibit 8.0 and MK inhibit 0.0.
Screening Cc1cc(NCCN2CCOCC2)n2ncc(-c3ccccc3)c2n1 returned Fluor 339 460 1.63, NADH coupling 6.0%, PMK inhibit 10.0, MK inhibit 4.0 and DPM-DC inhibit inactive.
Screening Cc1nn(C)c(C)c1NC(=O)c1ccc(S(=O)(=O)N(C)C)cc1 returned Fluor 339 460 1.09, NADH coupling 6.0%, PMK inhibit 7.0, MK inhibit 7.0 and DPM-DC inhibit inactive.
For O=C(CN1C(=O)C2C3C=CC(C3)C2C1=O)N1CCc2ccccc2C1 (stereo unspecified) the results were Fluor 339 460 1.04, NADH coupling 6.0%, PMK inhibit 10.0, MK inhibit 7.0 and DPM-DC inhibit inactive.
Screening O=C(NCCc1ccccc1)c1ccccc1NS(=O)(=O)N1CCCC1 returned Fluor 339 460 3.37*, NADH coupling 6.0%, PMK inhibit 6.0 and MK inhibit 5.0.
`CCN(CC)c1ccc2c(Cl)c(Br)c(=O)oc2c1` gave Fluor 339 460 1.54, NADH coupling 1.0%, PMK inhibit 0.0, MK inhibit 4.0 and DPM-DC inhibit inactive.
CCOC(=O)c1nn(-c2cc(C(=O)OC)cc(C(=O)OC)c2)cc1O was read as Fluor 339 460 0.97, NADH coupling 11.0%, PMK inhibit 16.0, MK inhibit 16.0 and DPM-DC inhibit inactive.
For O=C(CSc1n[nH]c(-c2ccc(S(=O)(=O)NC3CCCCC3)cc2)n1)N1CCCC1 the results were Fluor 339 460 2.97*, NADH coupling 16.0%, PMK inhibit 14.0, MK inhibit 10.0 and DPM-DC inhibit inactive.
`O=C(Nc1ccc(N2CCOCC2)c(Cl)c1)C1CCCCC1` gave Fluor 339 460 1.1, NADH coupling 7.0%, PMK inhibit 11.0, MK inhibit 8.0 and DPM-DC inhibit inactive.
For CCOC(=O)CCc1c(C)c2ccc(O)cc2oc1=O the results were Fluor 339 460 3.69*, NADH coupling 12.0%, PMK inhibit 14.0 and MK inhibit 9.0.
COC(=O)c1sc2nc(-c3ccco3)ccc2c1N was read as Fluor 339 460 2.87*, NADH coupling 24.0%, PMK inhibit 0.0, MK inhibit 18.0 and DPM-DC inhibit active.
COc1ccc2c(c1)[nH]c1c(=O)n(CCN3CCCC3)cnc12 was read as Fluor 339 460 0.91, NADH coupling 7.0%, PMK inhibit 9.0, MK inhibit 8.0 and DPM-DC inhibit inactive.
COc1ccccc1-n1c(SCC(=O)Nc2ccccc2C)nc(O)cc1=O was read as Fluor 339 460 1.11, NADH coupling 5.0%, PMK inhibit 7.0, MK inhibit 9.0 and DPM-DC inhibit inactive.
